This passage reports inhibition results from PubChem BioAssay AID624167 (Sanford-Burnham Center for Chemical Genomics, 2012).

In general, inhibition refers to the change of the read-out against control, counted positive when it falls.

A short description of the experiment: inhibition of PEG-3 promoter-driven reporter – cell-based, HeLa, luciferase, CREF/GAPDH counter-screen panel, dose response (AID 624167). The following applies: CREF/GAPDH counter-screens; run 1, dose range 1, at 100 µM (top of the series). A general note: The purpose of a counterscreen is to sort out artefacts and off-target activity.
Regarding `CCCC(=O)NC(c1ccc(OC)cc1)c1ccc2cccnc2c1O` (stereo not drawn), the inhibition amounted to 67.4%. As for `O=C(N/N=C/c1c(O)ccc2ccccc12)c1ccc(CO)nc1`, the figure is -8.84%. As to `NS(=O)(=O)c1ccc(CCNc2nn3c(-c4ccc(F)c(Cl)c4)cnc3s2)cc1`, the inhibition worked out at 73.4%.

Consider `Cc1ccc(OCC(=O)c2cc(C)n(-c3ccccc3)c2C)c([N+](=O)[O-])n1`, for which the inhibition was determined as 73%. Next, `CC(C)(C)c1ccc(Cn2c(=O)cnc3ccccc32)cc1`: 88.2%; `Cc1nc(C)c(C(=O)N/N=C/c2cc(Br)ccc2O)s1`: -7.82%. For the compound `OCCCNc1nccc(-c2cc(Nc3cccc(Cl)c3)ncn2)n1`, the inhibition came to 34.2%. Next, `Cc1ccsc1/C=N/Nc1cccc(C(=O)O)c1`: 95.8%; `Oc1[nH]c2ccc(Br)cc2c1N=NC(=S)N1CCOCC1`: 75.3%. Next, `CCCCCCN1C=C/C(=C\C=C(C#N)C#N)c2ccccc21`: 50.3%. Consider `COC1CC(C)C(OC)c2cc(O)cc(c2O)NC(=O)C(C)=CC=CC(C)C(OC(N)=O)C(C)=CC(C)C1OC` (stereo not drawn), for which the inhibition is 87.1%. Next, `CC(C)(C)c1ccc(Oc2ccc(N)cc2)cc1`: 90.1%.

Consider `O=C(N/N=C\c1c(O)ccc2ccccc12)c1ccc(Cn2cccn2)o1`, for which the inhibition amounted to 34.1%. Regarding `CCCC(=O)NC(c1ccc(Cl)cc1)c1ccc2cccnc2c1O` (stereo not drawn), the inhibition is 70.4%. Next, `COc1cccc(/C=N/NC(=O)c2c(C)nc3ccc(Cl)cn23)c1O`: -55.4%. As for `CN(C(=O)COC(=O)/C=C/c1cccc([N+](=O)[O-])c1)C1CCS(=O)(=O)C1` (stereo not drawn), the figure is 26%; as for `CC(C)CC1C(=O)N(Cc2cn(Cc3ccco3)nn2)CCS(=O)(=O)N1Cc1ccc(-c2ccc(F)cc2)cc1` (stereo not drawn), 60.2%.

In the case of `CC(=O)NC(c1ccc(Cl)cc1)c1ccc2cccnc2c1O` (stereo not drawn), the inhibition came to 69.3%.
